According to PubChem BioAssay AID1159580 (chemical genetic matrix, 2015):
Hit rate of the full screen: of about 5,500 compounds, about 2,000 (36%) were called active. Not shown: some 18% with an inconclusive outcome. Cut-off read from the data, not from the text of the source: active = normalized growth mostly below about 0.91 (no sharp cut-off); inconclusive = no clear call, values can overlap the other calls; inactive = mostly above about 0.92. The list shows a part of the results.

Test: chemical genetic growth profiling, strain panel (AID 1159580);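 note: tested at 20 µM; growth read once vehicle control cultures reached saturation at 30 °C; 1 = growth at the plate median or of vehicle wells; lower values mean less growth of the strain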
Conditions: growth OD

Measured: normalized growth

Cc1cc(-c2ccccc2)nnc1NCCN1CCOCC1
inactive: S. cerevisiae deletion strains, locus YJR075W, strain HOC1, active compounds read low 0.997 | S. cerevisiae deletion strains, locus YKL009W, strain mrt4, active compounds read low 1.08 | S. cerevisiae deletion strains, locus YKL068W, active compounds read low 0.969 | S. cerevisiae deletion strains, locus YKL085W, strain MDH1 (second series), active compounds read low 1 | S. cerevisiae deletion strains, locus YKL085W, strain MDH1, active compounds read low 1 | S. cerevisiae deletion strains, locus YKL160W, strain elf1, active compounds read low 0.966 | S. cerevisiae deletion strains, locus YKL190W, strain CNB1, active compounds read low 1 | S. cerevisiae deletion strains, locus YKR001C, strain vps1, active compounds read low 0.98 | S. cerevisiae deletion strains, locus YKR026C, strain gcn3, active compounds read low 0.995 | S. cerevisiae deletion strains, locus YKR091W, strain srl3, active compounds read low 0.995 | S. cerevisiae deletion strains, locus YLL001W, strain dnm1, active compounds read low 0.976 | S. cerevisiae deletion strains, locus YLL026W, active compounds read low 0.992 | S. cerevisiae deletion strains, locus YLL041C, strain sdh2, active compounds read low 0.988 | S. cerevisiae deletion strains, locus YLR027C, strain aat2, active compounds read low 0.989 | S. cerevisiae deletion strains, locus YLR039C, strain RIC1, active compounds read low 0.999 | S. cerevisiae deletion strains, locus YLR058C, strain SHM2, active compounds read low 1.01 | S. cerevisiae deletion strains, locus YLR102C, strain apc9, active compounds read low 0.968 | S. cerevisiae deletion strains, locus YLR113W, strain HOG1, active compounds read low 0.964 | S. cerevisiae deletion strains, locus YLR221C, strain rsa3, active compounds read low 0.989 | S. cerevisiae deletion strains, locus YLR258W, strain gsy2, active compounds read low 0.995 | S. cerevisiae deletion strains, locus YLR262C, strain YPT6 (second series), active compounds read low 0.98 | S. cerevisiae deletion strains, locus YLR262C, strain YPT6, active compounds read low 1.04 | S. cerevisiae deletion strains, locus YLR268W, strain sec22, active compounds read low 0.946 | S. cerevisiae deletion strains, locus YLR320W, strain mms22, active compounds read low 0.984 | S. cerevisiae deletion strains, locus YLR330W, strain CHS5, active compounds read low 0.999 | S. cerevisiae deletion strains, locus YLR342W, strain FKS1 (second series), active compounds read low 1.07 | S. cerevisiae deletion strains, locus YLR342W, strain FKS1, active compounds read low 0.983 | S. cerevisiae deletion strains, locus YLR357W, strain rsc2, active compounds read low 0.975 | S. cerevisiae deletion strains, locus YLR370C, strain arc18, active compounds read low 0.986 | S. cerevisiae deletion strains, locus YLR371W, strain rom2, active compounds read low 0.967 | S. cerevisiae deletion strains, locus YLR384C, strain iki3, active compounds read low 0.976 | S. cerevisiae deletion strains, locus YLR418C, strain cdc73, active compounds read low 0.998 | S. cerevisiae deletion strains, locus YML016C, strain PPZ1, active compounds read low 1.02 | S. cerevisiae deletion strains, locus YML032C, strain rad52, active compounds read low 0.974 | S. cerevisiae deletion strains, locus YML120C, strain ndi1, active compounds read low 0.972 | S. cerevisiae deletion strains, locus YML124C, strain tub3, active compounds read low 0.978 | S. cerevisiae deletion strains, locus YMR058W, strain fet3, active compounds read low 0.988 | S. cerevisiae deletion strains, locus YMR078C, strain ctf18, active compounds read low 0.978 | S. cerevisiae deletion strains, locus YMR125W, strain sto1, active compounds read low 0.972 | S. cerevisiae deletion strains, locus YMR129W, active compounds read low 0.989 | S. cerevisiae deletion strains, locus YMR205C, strain PFK2, active compounds read low 0.965 | S. cerevisiae deletion strains, locus YMR223W, strain ubp8, active compounds read low 1.02 | S. cerevisiae deletion strains, locus YMR231W, strain pep5, active compounds read low 0.998 | S. cerevisiae deletion strains, locus YMR263W, strain SAP30, active compounds read low 0.997 | S. cerevisiae deletion strains, locus YMR307W, strain GAS1, active compounds read low 1.04 | S. cerevisiae deletion strains, locus YNL067W, strain RPL9B, active compounds read low 0.985 | S. cerevisiae deletion strains, locus YNL071W, strain lat1, active compounds read low 0.987 | S. cerevisiae deletion strains, locus YNL128W, strain TEP1, active compounds read low 0.995 | S. cerevisiae deletion strains, locus YNL153C, strain GIM3, active compounds read low 1.01 | S. cerevisiae deletion strains, locus YNL183C, strain NPR1, active compounds read low 0.931 | S. cerevisiae deletion strains, locus YNL209W, strain ssb2, active compounds read low 0.991 | S. cerevisiae deletion strains, locus YNL233W, strain BNI4, active compounds read low 1.01 | S. cerevisiae deletion strains, locus YNL248C, strain rpa49, active compounds read low 0.985 | S. cerevisiae deletion strains, locus YNL250W, strain rad50, active compounds read low 0.98 | S. cerevisiae deletion strains, locus YNL271C, strain bni1, active compounds read low 0.968 | S. cerevisiae deletion strains, locus YNL298W, strain CLA4, active compounds read low 0.977 | S. cerevisiae deletion strains, locus YNL307C, strain MCK1, active compounds read low 0.993 | S. cerevisiae deletion strains, locus YNL322C, strain KRE1 (second series), active compounds read low 0.981 | S. cerevisiae deletion strains, locus YNL322C, strain KRE1, active compounds read low 0.994 | S. cerevisiae deletion strains, locus YNR049C, strain mso1, active compounds read low 0.982 | S. cerevisiae deletion strains, locus YNR052C, strain pop2, active compounds read low 0.973 | S. cerevisiae deletion strains, locus YOL006C, strain TOP1, active compounds read low 0.959 | S. cerevisiae deletion strains, locus YOL012C, strain htz1 0.852 | S. cerevisiae deletion strains, locus YOL147C, strain pex11, active compounds read low 0.977 | S. cerevisiae deletion strains, locus YOR001W, strain rrp6, active compounds read low 0.986 | S. cerevisiae deletion strains, locus YOR061W, strain CKA2, active compounds read low 1.01 | S. cerevisiae deletion strains, locus YOR069W, strain VPS5, active compounds read low 1.01 | S. cerevisiae deletion strains, locus YOR070C, strain gyp1, active compounds read low 0.993 | S. cerevisiae deletion strains, locus YOR080W, strain dia2, active compounds read low 0.987 | S. cerevisiae deletion strains, locus YOR083W, strain WHI5, active compounds read low 0.968 | S. cerevisiae deletion strains, locus YOR106W, strain vam3, active compounds read low 0.961 | S. cerevisiae deletion strains, locus YOR136W, strain idh2, active compounds read low 0.978 | S. cerevisiae deletion strains, locus YOR144C, strain elg1, active compounds read low 0.967 | S. cerevisiae deletion strains, locus YOR184W, strain ser1, active compounds read low 0.982 | S. cerevisiae deletion strains, locus YOR231W, strain MKK1, active compounds read low 0.971 | S. cerevisiae deletion strains, locus YOR265W, strain rbl2, active compounds read low 0.995 | S. cerevisiae deletion strains, locus YOR270C, strain vph1, active compounds read low 0.965 | S. cerevisiae deletion strains, locus YOR290C, strain snf2, active compounds read low 0.991 | S. cerevisiae deletion strains, locus YOR316C, strain cot1, active compounds read low 0.953 | S. cerevisiae deletion strains, locus YPL051W, strain arl3, active compounds read low 0.985 | S. cerevisiae deletion strains, locus YPL055C, strain LGE1, active compounds read low 1 | S. cerevisiae deletion strains, locus YPL078C, strain atp4, active compounds read low 0.989 | S. cerevisiae deletion strains, locus YPL106C, strain sse1, active compounds read low 0.959 | S. cerevisiae deletion strains, locus YPL240C, strain hsp82, active compounds read low 1 | S. cerevisiae deletion strains, locus YPL241C, strain CIN2, active compounds read low 1.01 | S. cerevisiae deletion strains, locus YPL256C, strain CLN2, active compounds read low 0.945 | S. cerevisiae deletion strains, locus YPR119W, strain clb2, active compounds read low 0.98 | S. cerevisiae deletion strains, locus YPR141C, strain kar3, active compounds read low 0.971 | S. cerevisiae deletion strains, locus YPR163C, strain tif3, active compounds read low 0.982 | S. cerevisiae deletion strains, locus YPR167C, strain met16, active compounds read low 0.97 | S. cerevisiae deletion strains, strain wtn01, active compounds read low 0.982 | S. cerevisiae strains, strain wild type, active compounds read low 1.01
